Test [1] can be described thus: NCI Yeast Anticancer Drug Screen. Data for the rad50 strain (AID 155).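 Further: 0% = growth of vehicle-only cultures of the same strain.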 To be noted: S. cerevisiae rad50 strain growth inhibition, stronger effect = higher value; at 50.0 µM unless noted. The method, boiled down: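 Vehicle-treated cultures provide the reference for the growth inhibition reported for compound-exposed, repair-deficient yeast.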
Test [2] in a line: NCI Yeast Anticancer Drug Screen. Data for the mec2-1 strain (AID 157). To be noted: S. cerevisiae mec2-1 strain, stronger effect = higher value; at 50.0 µM unless noted. The essentials:
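mec2-1 yeast strain, carrying an alteration in DNA damage repair or cell cycle control, was exposed to compounds; growth inhibition was measured relative to vehicle-treated controls.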

The nature of test [3]: NCI Yeast Anticancer Drug Screen. Data for the sgs1 mgt1 strain (AID 161).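 Further: 0% = growth of cultures given vehicle only.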 Particulars: S. cerevisiae sgs1 mgt1 strain, stronger effect = higher value; at 50.0 µM unless noted. The essentials: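 This yeast growth screen uses a strain with defined DNA-repair lesions; compound-treated growth is compared with vehicle-treated growth.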
The nature of test [4]: NCI Yeast Anticancer Drug Screen. Data for the cln2 rad14 strain (AID 165).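 Further: 0% = growth equal to vehicle treated cultures.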 Particulars: S. cerevisiae cln2 rad14 strain, stronger effect = higher value; at 50.0 µM unless noted. The essentials: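 Yeast carrying cln2 and rad14 alterations (cell cycle control and DNA damage repair) were exposed to compounds. Growth inhibition was measured against vehicle-treated controls.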
A short description of test [5]: NCI Yeast Anticancer Drug Screen. Data for the bub3 strain (AID 167). Particulars: S. cerevisiae bub3 mutant strain, stronger effect = higher value; at 50.0 µM unless noted. The method, boiled down: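 Mutant yeast screening strain plus compound; vehicle-treated cultures serve as the 0% inhibition reference.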
Test [6] in a line: NCI Yeast Anticancer Drug Screen. Data for the mlh1 rad18 strain (AID 175). Particulars: S. cerevisiae mlh1 rad18 strain growth inhibition, stronger effect = higher value; at 50.0 µM unless noted. The method, boiled down:
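Growth inhibition of the yeast strain was measured after compound exposure and expressed relative to vehicle-treated controls. The strain carries defined defects in DNA damage repair.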

“And” between values parts separate entries of the source, which are not always exact repeats. Equal values may be shown once. About 79,000 compounds went through this panel and 15% of them were active in at least one assay; those are over-represented in the sample as a whole. A number with no mark means an inactive call. The source made the active and inactive calls. No stated cut-off is given here; in the data, active means growth inhibition above about 70%; inactive means the rest.

On to `NCC(O)C(O)C(O)CO` (stereo not given), for which the growth inhibition in test [1] was 6.15%; in test [2], -6%; in test [3], -1.3%; in test [4], -20%; in test [5], 9.1%; in test [6] it was -8.8%.
For the compound `CCCCCCCC1C(=O)OC2CC3C(C)=CC(=O)C(O)C3(C)C3C4(O)OCC23C1C(C)C4O` (stereo not given), the growth inhibition in test [1] was 91.5% (active); in test [2], 92.3% (active); in test [3], 91% (active); in test [4], 91.4% (active); in test [5], 90.2% (active); in test [6], 92.1% (active).
For the compound `CN(Cc1cnc2nc(N)nc(N)c2n1)c1ccc(C(=O)NC(CCC(=O)OCc2c(Cl)cccc2Cl)C(=O)OCc2c(Cl)cccc2Cl)cc1` (stereo not given), the growth inhibition in test [1] was 17.1%; in test [2] it was 9.2%; in test [3], 28.5%; in test [4], 36.2%; in test [5] it was 22.1%; in test [6] it was 24.5%.
On to `CN(C)Cc1ccccc1`, for which the growth inhibition in test [1] was 28.8%; in test [2], 15.8%; in test [3], 14.8%; in test [4], -58%; in test [5] it was 11.1%; in test [6] it was 17.6%.
With `CCC12CCCNC1c1c(n(C)c3ccccc13)C(C(=O)OC)C2` (stereo not given), the growth inhibition is 36.9% in test [1]; -2.9% in test [2]; 25% in test [3]; 25.6% in test [4]; -9.05% in test [5]; -20.7% in test [6].
For the compound `CC1(C)N=C(Oc2cc(Cl)cc(Cl)c2)NC(=S)N1`, the growth inhibition in test [1] is 11.8%; in test [2], -8.3%; in test [3] it was 24%; in test [4], 21.2%; in test [5] it was 7%; in test [6], 24%.
In the case of `COc1cc(/C=N/NC(=O)c2ccccc2OC)ccc1O`, the growth inhibition in test [1] was 41.4%; in test [2] it was 17.4%; in test [3] it was 22.9%; in test [4], 20.8%; in test [5], 27.9%; in test [6], 17.2%.
`CCOC(=O)c1[nH]c(=S)n(C)c1C(=O)OCC`: the growth inhibition is -12.9% in test [1]; 6.75% in test [2]; 29.1% in test [3]; -33% in test [4]; 8.1% in test [5]; 0.55% in test [6].
Consider `Clc1ccc2c(c1)C(=P(c1ccccc1)(c1ccccc1)c1ccccc1)c1cc(Cl)cc(Cl)c1-2`, for which the growth inhibition in test [1] was 83.7% (active); in test [2] it was 52.6%; in test [3], 66.8%; in test [4], 50.6%; in test [5], 39.3%; in test [6], 64.6%.
In the case of `CCOc1ccc(N2C(=O)/C(=C/c3ccc(N(CCC#N)CCC#N)cc3)N=C2c2cc([N+](=O)[O-])ccc2Cl)cc1`, the growth inhibition was 5.85% in test [1]; -1.15% in test [2]; -9.8% in test [3]; 17.8% in test [4]; 9.3% in test [5]; -6.6% in test [6].
Take `COc1cc(CC(C(=O)O)C(C)C(=O)c2ccc3c(c2)OCO3)cc(OC)c1OC` (stereo not given): the growth inhibition is -4.75% in test [1]; 0.1% in test [2]; -11.9% in test [3]; -24.6% in test [4]; -10.4% in test [5]; -15.8% in test [6].
Take `COc1c2c(c(OC)c3c(=O)cc(C/C(=N/NC(=O)C[n+]4ccccc4)C(=O)Nc4cc(C)ccc4C)oc13)OCO2`: the growth inhibition in test [1] is -13.4%; in test [2], -6.65%; in test [3], -18.1%; in test [4], 5.6%; in test [5], -3.15%; in test [6], -0.3%.
Regarding `O=[N+]([O-])c1ccc(C[n+]2ccccc2)cc1`, the growth inhibition was -1.25% and 31.9% in test [1]; 13.2% and -3.9% in test [2]; -4.2% and -1.45% in test [3]; -15.8% and 16.4% in test [4]; -6.95% and -2.65% in test [5]; -18.2% and 13.7% in test [6].
On to `O=C(NCCCN1CCN(CCCNC(=O)Nc2ccc(N=Nc3ccccc3)cc2)CC1)Nc1ccc(N=Nc2ccccc2)cc1`, for which the growth inhibition is -0.95% in test [1]; 16.3% in test [2]; 0.65% in test [3]; -3.3% in test [4]; -1.8% in test [5]; 14.6% in test [6].
With `CCOC(=O)C(Sc1ccc(C)cc1)C(Sc1ccc(C)cc1)C(=O)OCC` (stereo not given), the growth inhibition is 0.6% in test [1]; -6.6% in test [2]; 11.2% in test [3]; -17.3% in test [4]; -0.3% in test [5]; -0.75% in test [6].
In the case of `COc1cc(C(=O)NO)ccc1O`, the growth inhibition in test [1] is -0.15%; in test [2], -12.6%; in test [3] it was -15.1%; in test [4] it was -1.95%; in test [5] it was -6%; in test [6] it was -1.4%.
Take `O=C1/C(=C/c2cccnc2)SC(=S)N1Cc1ccco1`: the growth inhibition in test [1] was 2.7%; in test [2] it was -21.1%; in test [3], -8.85%; in test [4] it was 40%; in test [5], -6.45%; in test [6], 1.45%.
Turning to `CCSc1nc2n(c(=S)n1)CCN2C`, the growth inhibition was 15.4% in test [1]; -3.5% in test [2]; 13.8% in test [3]; 6.5% in test [4]; 22.6% in test [5]; 18.2% in test [6].
In the case of `CC(=O)OC1CCC(C(C)(C)C)CC1` (stereo not given), the growth inhibition in test [1] was -12.8%; in test [2], -41%; in test [3], -19.2%; in test [4] it was 2.5%; in test [5], -28.2%; in test [6] it was -15.8%.
For `COC(=O)c1cc2c(cc1/C=C/C=O)OCO2`, the growth inhibition is -20% in test [1]; -15.8% in test [2]; -19.4% in test [3]; -27.9% in test [4]; -11% in test [5]; 13.8% in test [6].

The values above are taken from PubChem BioAssay (NCI).
